Source: the supplement of paper PMC6897291

Tested on: RIVA
Assay: growth inhibition by drug plus 177Lu-lilotomab satetraxetan (1 - RLU/untreated control) (fraction); higher = stronger inhibition
Settings: 177Lu-lilotomab satetraxetan 0.5 ug/ml
Experimental: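 RIVA (RI-1) ABC-DLBCL cells were pretreated or not for 18 h with 0.5 ug/ml 177Lu-lilotomab satetraxetan (600 MBq/mg), washed and seeded (3000 cells/well) on 384-well plates pre-printed with the Selleck Cambridge Cancer Compound library. Viability was read by RealTime-Glo luminescence on days 3-6 after seeding. Effect = 1 - RLU/mean RLU of the 48 untreated no-drug control wells per plate; Bliss score = (M-E)/(1-Fa).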

Row | SMILES | growth inhibition by drug plus 177Lu-lilotomab satetraxetan (10 nM, time (day): 3) | growth inhibition by drug plus 177Lu-lilotomab satetraxetan (10 nM, time (day): 4) | growth inhibition by drug plus 177Lu-lilotomab satetraxetan (10 nM, time (day): 5) | growth inhibition by drug plus 177Lu-lilotomab satetraxetan (10 nM, time (day): 6) | growth inhibition by drug plus 177Lu-lilotomab satetraxetan (100 nM, time (day): 3) | growth inhibition by drug plus 177Lu-lilotomab satetraxetan (100 nM, time (day): 4) | growth inhibition by drug plus 177Lu-lilotomab satetraxetan (100 nM, time (day): 5) | growth inhibition by drug plus 177Lu-lilotomab satetraxetan (100 nM, time (day): 6)
1 | N[C@@H](Cc1ccc(N(CCCl)CCCl)cc1)C(=O)O [Melphalan] | 0.357 | 0.502 | 0.516 | 0.527 | 0.365 | 0.48 | 0.492 | 0.494
2 | CC(=O)Nc1ccc(OC[C@](C)(O)C(=O)Nc2ccc([N+](=O)[O-])c(C(F)(F)F)c2)cc1 [Andarine (GTX-007)] | 0.585 | 0.603 | 0.615 | 0.608 | 0.404 | 0.5 | 0.511 | 0.533
3 | CC[C@@H](C(=O)[C@@H](C)[C@@H](O)[C@H](C)[C@@H]1O[C@@H]([C@@H](CC)C(=O)O)CC[C@@H]1C)[C@H]1O[C@]2(C=C[C@@H](O)[C@]3(CC[C@@](C)([C@H]4CC[C@](O)(CC)[C@H](C)O4)O3)O2)[C@H](C)C[C@@H]1C [Salinomycin (Procoxacin)] | 0.491 | 0.572 | 0.591 | 0.6 | 0.481 | 0.518 | 0.517 | 0.502
4 | CN(C)CCN(C)CCc1ccc(Cl)c(Cl)c1 | 0.215 | 0.408 | 0.459 | 0.48 | 0.0519 | 0.192 | 0.22 | 0.211
5 | C=C1C[C@@H]2[C@H](CC[C@]3(C)C(=O)CC[C@@H]23)[C@@]2(C)C=CC(=O)C=C12 [Exemestane] | 0.609 | 0.639 | 0.647 | 0.653 | 0.483 | 0.528 | 0.533 | 0.543
